# From PubChem BioAssay
# A selection: hits, their analogues and other compounds. The true share with any hit is near 4.5%.
# hgDAF12 agonist = hgDAF-12 agonism, primary luciferase screen. AID 687014. HEK293 GAL4-hgDAF12 UAS-luciferase reporter, agonist luminescence; normalized to butyrate control. activation, % at 6.8 µM. 1.8% of 370,000 active;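 active = activation above a cutoff set at the mean of all screened compounds plus 3 SD, cut at about 10% in these data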;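 also: 0% = DMSO wells and 100% = sodium butyrate wells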
# DAX1 inh-1 = NR0B1 (DAX1) inhibition; HEK293 Gal4-DAX1 luciferase reporter, luminescence; AID 504766; 0.99% of 340,000 active; P51843; inhibition, % at 6.75 µM;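 active = inhibition above the mean over all tested compounds plus 3 SD, cut at about 4.2% in these data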;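 also: 0% = DAX1-transfected cells with DMSO and 100% = empty-vector control cells with DMSO; inhibition shows as a rise in luminescence from relieved DAX1 repression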
# Target sequence (P51843 207-470 limits assumed): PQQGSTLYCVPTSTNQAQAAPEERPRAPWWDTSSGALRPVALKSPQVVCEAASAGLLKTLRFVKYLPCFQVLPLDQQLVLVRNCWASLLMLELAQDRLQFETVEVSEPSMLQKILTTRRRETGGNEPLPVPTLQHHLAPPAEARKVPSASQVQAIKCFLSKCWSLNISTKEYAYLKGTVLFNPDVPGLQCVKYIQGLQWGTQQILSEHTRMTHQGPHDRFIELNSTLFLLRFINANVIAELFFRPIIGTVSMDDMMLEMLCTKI
# ssDAF12 agonist = activators of S. stercoralis DAF-12 nuclear receptor. HEK293 ssDAF-12/GRIP1 lit1-tk-luc reporter, luminescence; % of 3 µM dafachronic acid response. activation, % at 6.8 µM. 1% of 370,000 active;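 active = activation above the mean over all tested compounds plus 3 SD, cut at about 0.9% in these data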;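 also: 0% = DMSO-only wells and 100% = 3 µM delta7-dafachronic acid wells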
# GAA850 FXN act = frataxin GAA850 promoter activation; HEK293 lucGAA850 FXN promoter luciferase reporter, 24 h; percent of 10 µM SAHA response; activation, % at 6 µM; 0.56% of 360,000 active; AID 540364;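 active = activation above the average of all compounds screened plus 3 SD, cutoff fixed separately per campaign, cut at about 7.5% in these data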;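 also: 0% = DMSO wells and 100% = 10 µM SAHA wells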
# hcDAF12 agonist = activators of H. contortus DAF-12 nuclear receptor | 1.4% of 370,000 active | HEK293 hcDAF-12 lit1-tk-luc reporter, luminescence; 0% DMSO, 100% Δ7-dafachronic acid | activation, % at 6.8 µM;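 active = activation above the mean of all tested compounds plus 3 SD, cut at about 5.5% in these data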;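 also: 100% = response to 3 µM Δ7-dafachronic acid high control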
# DAX1 inh-2 = blocks DAX1 repression of SF-1 activated StAR promoter. AID 652010. HEK293T StAR-luciferase reporter, SF-1/DAX-1 repression relief. 1.1% of 370,000 active. inhibition, % at 6.8 µM;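 active = inhibition above the mean over all tested compounds plus 3 SD, cut at about 3.6% in these data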;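 also: 0% = DAX-1 cells with DMSO and 100% = cells lacking DAX-1 with DMSO; higher inhibition means more luminescence from relief of DAX-1 repression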
# LXR ag = LXR-beta agonism as hcDAF-12 counter-screen; shares compounds with hcDAF12 agonist; HEK293 Gal4-LXR tk-luc reporter, luminescence, 24 h; normalized: DMSO 0%, positive control 100%; activation, % at 6.8 µM; 3,400 tested, under 10 active; AID 743027;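 active = mean percent activation of the reporter above a cutoff set as the average over tested compounds plus their standard deviation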
# hcDAF12 ag = hcDAF-12 agonism, confirmation assay; 61% of 3,400 active; HEK293 hcDAF-12 lit1-tk-luc reporter, luminescence; % of Δ7-dafachronic acid response; shares compounds with hcDAF12 agonist; AID 743032; activation, % at 6.8 µM;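 active = mean activation across triplicate tests above the threshold derived from the earlier primary screen, cut at about 5.5% in these data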;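 also: 0% = DMSO only wells and 100% = 3 µM Δ7-dafachronic acid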
# An asterisk follows results filed as active; · = no result given.
SMILES,hgDAF12 agonist,DAX1 inh-1,ssDAF12 agonist,GAA850 FXN act,hcDAF12 agonist,DAX1 inh-2,LXR ag,hcDAF12 ag
O=C(NC1=NC2(C=C3CCCCC3n3c(=O)n(-c4ccccc4)c(=O)n32)CN1CC1CC1)c1ccccc1 (stereo not given),-1,·,-2,·,-3,0,·,·
CC(=O)N(C)c1ccc(N=Nc2c(C)[nH]n(-c3ccccc3)c2=O)cc1,1,-1,-2,0,-2,0,·,·
Oc1ccccc1-c1nc(N2CCN(Cc3ccccc3)CC2)c2ccccc2n1,6,-1,0,0,8.5*,0,0,4
COc1ccc(C(CCOC(=O)Oc2ccccc2)c2cc(OC)c(OC)c(OC)c2)cc1 (stereo not given),0,·,-2,·,-3,-1,·,·
Cc1nc2nc(-c3cccs3)cn2nc1C,8,0,0,3,3,3,·,·
O=C1C(=O)N(Cc2ccc(-c3ccc(Cl)nc3)cc2)c2ccc(OC(F)(F)F)cc21,-6,·,-1,·,-2,·,·,·
O=C(Cn1cc(/C=C\[N+](=O)[O-])c2ccccc21)Nc1ccccc1,-5,-1,-2,2,-1,-1,·,·
Cn1c(=NN=Cc2ccccc2OCCO)sc2ccccc21,9,2,1.7*,5,7.8*,3,0,7.9*
CN(C)c1ccc(N=Cc2nc(-c3ccccc3)oc2OC(=O)c2cccc(Br)c2)cc1,7,1,2.1*,5,6.7*,3,0,1
Cc1cc(C)c2c(N)c(C(=O)Nc3nccs3)sc2n1,16*,-4,2.3*,-3,18*,2,2,24*
O=C(CS(=O)(=O)c1ccccc1)Nc1nc2ccccc2s1,5,1,0,-1,7.1*,0,0,3
COc1ccccc1/C=C/C(=O)N1CCC(c2ccccc2)C1 (stereo not given),12*,1,1.0*,7,6.7*,1,0,4
O=C(C1CCCN1S(=O)(=O)c1ccc(Br)s1)N1CCN(c2ccccc2)CC1 (stereo not given),-5,·,-1,·,0,-1,·,·
CN(C)S(=O)(=O)c1ccc(C(=O)Nc2nnc(SCC(=O)NCC3CCCO3)s2)cc1 (stereo not given),4,0,0,1,1,2,·,·
COC(=O)[C@@]12CCCCC3=C1N(CCC3)C(=O)[C@H]2CC(=O)N1CCCC1,1,·,-1,·,-1,1,·,·
CCC1CCCCN1CCCNC(=O)Cn1c2ccccc2c2nc(=O)cc(C)n21 (stereo not given),2,0,0,-4,8.2*,1,0,6.7*
O=C(Nc1nc2ccccc2[nH]1)c1cccc(Br)c1,12*,0,1,3,8.6*,1,1,7.1*
CCc1ccc(C(O)c2ncc(-c3cccc(C)c3)[nH]2)cc1 (stereo not given),1,·,0,0,1,-1,·,·
Cc1cc(C)c(NC(=O)CN2C(=O)NC3(CCCc4ccccc43)C2=O)c(Cl)c1 (stereo not given),-3,0,-1,0,-1,2,·,·
CC(C)[C@H](NC(=O)OCc1ccccc1)C(=O)N[C@@H](Cc1ccccc1)C1(O)CN(C)C(C(=O)NCc2ccccn2)CO1 (stereo not given in full),-2,·,-2,·,-1,·,·,·
CN1CCN(c2ccc(C(=O)c3ccc(F)cc3)cc2)CC1,12*,2,-1,3,8.9*,2,1,5
CN[C@H]1C[C@H]2c3[nH]c4ccccc4c3CCN2C(=O)[C@H]1[C@H](C)O,4,0,0,0,8.1*,2,0,3
C=CCN1[C@@H](CC(C)C)COc2cccc(N3CCCC3)c2S1(=O)=O,-2,·,-1,·,-3,0,·,·
Cc1ccc(S(=O)(=O)CCC(=O)N2CCc3ccccc32)cc1,2,0,1,1,6.8*,1,0,4
Cc1ccc(NNC(=O)c2ccno2)c(C)c1,3,1,0,0,2,0,·,·
SMILES,hgDAF12 agonist,DAX1 inh-1,ssDAF12 agonist,GAA850 FXN act,hcDAF12 agonist,DAX1 inh-2,LXR ag,hcDAF12 ag
C#CCNC(=O)C[C@@H]1C(=O)N2CCCC3=C2[C@@]1(C(=O)OCC)CCC3,-1,·,-1,·,0,-1,·,·
Cc1ccc(Nc2nc3ccccc3nc2-n2nc(C)cc2C)cc1,6,0,0,2,8.8*,0,0,2
O=C(Nc1ccccc1O)c1ccc([N+](=O)[O-])cc1,6,0,1.4*,1,7.0*,1,0,3
CN[C@H]1C[C@H]2c3[nH]c4cccc(-c5cccc(C)c5)c4c3CCN2C(=O)[C@H]1[C@H](C)O,1,·,-2,·,-1,0,·,·
O=[N+]([O-])c1ccc(-c2ccc(C=Nc3cccc4ccccc34)o2)cc1,2,0,0,3,6.8*,1,0,1
Oc1ccc(-c2cn3cc(C(F)(F)F)ccc3n2)cc1,12*,-4,1,3,7.7*,4,3,9.0*
O=C(CCn1c(=O)oc2ccccc21)Nc1cccc(Br)c1,-1,-1,-1,-1,1,-1,·,·
CCOC(=O)c1cc(NC(=O)c2ccc(Cl)cc2)c(=O)n2c1oc1ccc(Cl)cc12,4,-1,-1,4,9.3*,0,0,-2
O=C(NCCc1ccccc1)OCc1cn(-c2ccc(F)c(F)c2)nn1,2,·,-1,·,1,0,·,·
Cc1ccc(NC(=O)CSc2nnc(-c3cccnc3)n2-c2ccc(C)cc2)cc1,-2,0,-1,-1,-2,0,·,·
Cc1ccc(NC(=O)c2sc3nc(C)cc(C)c3c2N)cc1,12*,4,0,2,7.8*,2,2,9.3*
c1ccc2c(Cn3ccnc3)c[nH]c2c1,3,0,0,1,8.0*,0,0,2
CCC(c1nc2ccccc2[nH]1)n1c(-c2cnccn2)nc2ccccc21 (stereo not given),-1,·,1,·,-2,-1,·,·
Cc1ccc2nc(NC(=O)COC(=O)CSc3nc(C)cc(C)n3)sc2c1,8,2,0,4,9.6*,1,0,8.7*
O=C(CCn1nnc2ccccc21)N1CCN(c2ccccc2F)CC1,11*,·,0,·,8.8*,2,0,5
